Laboratory results taken from PubChem BioAssay (NCATS).
Results filed as inconclusive are left out. Calls of active or inactive are those of the source. Unless noted, calls follow the shape of the dose curve; as a rule, active = well fitted inhibition curve with a large enough effect; inconclusive = small, poorly fitted or top-dose-only effect; inactive = no such curve, though single readings can be large or run the other way.

Key:
[1] = qHTS profiling of the MIPE4 collection as inhibitors of Plasmodium falciparum (3D7) proliferation (AID 743344; call rule not given here;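 also: scaled between DMSO vehicle wells and 0.29 µM artemisinin as full inhibition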); conditions: P. falciparum 3D7 in erythrocytes, SYBR Green DNA fluorescence, 72 h; at 28.5 µM unless noted
How it was run: (§1)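 Parasite DNA was quantified by SYBR Green I fluorescence (ex 485, em 535 nm) after overnight lysis in saponin/Triton buffer at room temperature. Cultures at 0.3% parasitemia and 2.5% hematocrit were first exposed to compound for 72 h at 37 C; signals were normalised to artemisinin (0.29 uM) and vehicle wells.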

[2] = qHTS profiling of the MIPE4 collection as inhibitors of Plasmodium falciparum (DD2) proliferation (AID 743345; call rule not given here); conditions: P. falciparum Dd2 in erythrocytes, SYBR Green DNA, 72 h; at 28.5 µM unless noted
How it was run: as §1

[3] = qHTS profiling of the MIPE4 collection as inhibitors of Plasmodium falciparum (DD2) proliferation (Rep 2) (AID 743346; call rule not given here); conditions: P. falciparum Dd2 in erythrocytes, SYBR Green DNA, 72 h; at 28.5 µM unless noted
How it was run: as §1

[4] = qHTS profiling of the MIPE4 collection as inhibitors of Plasmodium falciparum (HB3) proliferation (AID 743347; call rule not given here;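 also: plate controls were DMSO vehicle wells for no effect and artemisinin wells for full effect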); conditions: P. falciparum HB3 in erythrocytes, SYBR Green DNA, 72 h; at 28.5 µM unless noted
How it was run: as §1

[5] = High-throughput drug toxicity screening in the BPDCN cell line Gen2.2 (AID 1224824; call rule not given here;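 also: cells exposed to compounds for 48 h before reading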); conditions: Gen2.2 BPDCN cells; at 45.8 µM (top of the series) unless noted
How it was run: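 CellTiter-Glo luminescence read after 48 h compound exposure at 37 C defines viability; percent activity set with DMSO as 100% and bortezomib (9.2 uM final) as 0%. 500 exponentially growing cells per well, RPMI plus 10% FBS.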

[6] = High-throughput drug toxicity screening in the BPDCN cell line Cal-1 (AID 1224825; call rule not given here); conditions: Cal-1 BPDCN cell viability, qHTS; at 45.8 µM (top of the series) unless noted
How it was run: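 CellTiter-Glo luminescence after 48 h compound exposure; percent activity scaled with DMSO as 100% and bortezomib (9.2 uM final) as 0%. Cal-1 cells seeded at 500/well in RPMI, 10% FBS, no phenol red.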

[7] = qHTS assay for measurement of the activity of small molecule inhibitors on Zika virus induced Caspase-3 activity in human iPSC derived neural progenitor cells (hNPCs) (AID 1224857); also: % of control where 0% means no effect; nearly all actives have a fitted effect of over 65% in size
How it was run: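 Caspase-3/7 induction by a 6-hour ZIKV infection was quantified with a luminescent Caspase-Glo 3/7 reagent incubated 30 minutes at room temperature. Compounds were preincubated with hNPCs for 1 hour; inhibition was calculated against uninfected and infected control wells.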

[8] = qHTS assay for measurement of the activity of small molecule inhibitors on Zika virus induced Caspase-3 activity in human astrocytoma cells (AID 1224859);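 also: plate controls were ZIKV-infected untreated cells for no effect and uninfected cells for full effect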
How it was run: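 In SNB-19 cells plated at 250 cells/well and grown 16-20 h, compounds were applied 1 h before ZIKV (2 FFU/cell). Six hours later caspase-3/7 luminescence was recorded.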

[9] = qHTS Screen of the MIPE 4.0 Collection Against Ewings Sarcoma (RDES) (AID 1259252); also: nearly all actives have a fitted effect of over 35% in size; also: potency is read from the fitted curve at half-maximal effect
How it was run: (§2)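 Log-phase cells in RPMI with 5% FBS attached for 4 h, then received compounds as a titration for 48 h at 37C, 5% CO2. Viability was read by CellTiter-Glo luminescence and normalized to DMSO and no-cell wells.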

[10] = qHTS Screen of the MIPE 4.0 Collection Against Ewings Sarcoma (TC71) (AID 1259253); also: nearly all actives have a fitted effect of over 40% in size; also: potency is read from the fitted curve at half-maximal effect
How it was run: as §2

[11] = qHTS Screen of the MIPE 4.0 Collection Against Ewings Sarcoma (EW8) (AID 1259255); also: nearly all actives have a fitted effect of over 35% in size; also: potency is read from the fitted curve at half-maximal effect;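 as to viability: 100% = DMSO-treated cells and 0% = medium-only wells without cells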
How it was run: as §2

[12] = qHTS Screen of the MIPE 4.0 Collection Against Ewings Sarcoma (TC32) (AID 1259256); also: nearly all actives have a fitted effect of over 45% in size; also: potency is read from the fitted curve at half-maximal effect
How it was run: as §2

SMILES	parasite growth, % of DMSO control [1]	parasite growth remaining, % of DMSO control (lower = more inhibition) [2]	parasite growth, % of control (lower = inhibition) [3]	growth, % of control [4]	cell viability, % of control (lower = more cytotoxic) [5]	viability (% of control) [6]	Potency [7]	Potency [8]	Potency [9]	Potency [10]	Potency [11]	Potency [12]
CS[C@H]1SC[C@@H]2C(=O)N(C)[C@H](C(C)C)C(=O)OC[C@H](NC(=O)c3cnc4ccccc4n3)C(=O)N[C@H](C)C(=O)N(C)[C@@H]1C(=O)N(C)[C@H](C(C)C)C(=O)OC[C@H](NC(=O)c1cnc3ccccc3n1)C(=O)N[C@H](C)C(=O)N2C	7.68%	5.94%	7.64%	10.7%	3.67%	5.19%	inactive	inactive	0.0019 µM (active)	0.0026 µM (active)	0.0019 µM (active)	0.0019 µM (active)
CC(=O)O[C@]1(C(C)=O)CC[C@H]2[C@@H]3C=C(C)C4=CC(=O)CC[C@]4(C)[C@@H]3CC[C@@]21C	23.2%	73.4%	18.8%	10.6%	5.55%	3.38%	inactive	inactive	3.32 µM (active)	4.18 µM (active)	7.43 µM (active)	5.26 µM (active)
Cc1ncc(-c2ccnc(Nc3ccc(S(C)(=O)=O)cc3)n2)n1C(C)C	6.84%	19.3%	10.8%	7.75%	6.27%	4.48%	inactive	inactive	4.69 µM (active)	2.64 µM (active)	4.69 µM (active)	4.18 µM (active)
CCN1CCN(C(=O)N[C@H](C(=O)N[C@@H]2C(=O)N3C(C(=O)O)=C(CSc4nnnn4C)CS[C@@H]23)c2ccc(O)cc2)C(=O)C1=O	91.3% [at 9.64 µM]	95.9% [at 9.64 µM]	57.9% [at 9.64 µM]	90.1% [at 9.64 µM]	149% [at 15.3 µM]	113% [at 15.3 µM]	inactive	inactive	inactive	inactive	inactive	inactive
C=CC(=O)N1CCc2ccc(-n3c(=O)ccc4cnc5ccc(-c6cnn(C)c6)cc5c43)cc21	5.53%	8.35%	8.38%	4.27%	1.99%	2.44%	inactive	inactive	6.62 µM (active)	3.32 µM (active)	3.32 µM (active)	3.32 µM (active)
COc1cccc2c1C(=O)c1c(O)c3c(c(O)c1C2=O)C[C@@](O)(C(C)=O)C[C@H]3O[C@H]1C[C@H](N)[C@H](O)[C@H](C)O1	13.5%	5.82%	6.6%	6.78%	3.75%	3.72%	inactive	inactive	0.0418 µM (active)	0.0662 µM (active)	0.0526 µM (active)	0.0469 µM (active)
CC(Oc1ccc(O)cc1)(P(=O)(O)O)P(=O)(O)O	64.8%	101%	64.2%	98.7%	123%	107%	inactive	inactive	inactive	inactive	inactive	inactive
Cn1cnc(=N)c2[nH]cnc21	5.58%	6.87%	7.19%	3.51%	128%	8.73%	inactive	inactive	0.296 µM (active)	0.235 µM (active)	0.209 µM (active)	0.132 µM (active)
C[C@H](NC(=O)Cc1cc(F)cc(F)c1)C(=O)N[C@H](C(=O)OC(C)(C)C)c1ccccc1	74.2%	95.2%	79.9%	99.7%	89%	96.1%	inactive	inactive	inactive	inactive	inactive	inactive
OCCNC1CCCc2c1[nH]c1ccc(-c3ccccc3)cc21 (stereo not given)	7.39%	15.7%	13.3%	3.72%	1.69%	0.798%	inactive	inactive	26.4 µM (active)	20.9 µM (active)	23.5 µM (active)	18.7 µM (active)
C[C@H]1[C@@H](OC(=O)CCC(=O)O)O[C@@H]2O[C@@]3(C)CC[C@@H]4[C@H](C)CC[C@@H]1[C@@]24OO3	21.4%	7.38%	10.6%	8.92%	9.55%	5.3%	inactive	inactive	1.87 µM (active)	1.32 µM (active)	1.66 µM (active)	9.35 µM (active)
CC(=O)SCC(Cc1ccccc1)C(=O)NCC(=O)OCc1ccccc1 (stereo not given)	43.2%	97.5%	60.4%	65.1%	5.18%	4.75%	inactive	inactive	0.59 µM (active)	0.833 µM (active)	1.05 µM (active)	0.743 µM (active)
COc1cccc2c1C(=O)c1c(O)c3c(c(O)c1C2=O)C[C@@](O)(C(=O)CO)C[C@@H]3O[C@H]1C[C@H](N)[C@@H](O)[C@H](C)O1	3.7%	4.88%	4.28%	2.54%	8.09%	4.51%	inactive	inactive	0.264 µM (active)	0.187 µM (active)	0.0296 µM (active)	0.0042 µM (active)
Nc1nc2c(c(=O)[nH]1)N(C=O)[C@H](CNc1ccc(C(=O)N[C@@H](CCC(=O)O)C(=O)O)cc1)CN2	106%	96.2%	86.2%	103%	118%	92.1%	inactive	inactive	inactive	inactive	inactive	inactive
CCNC(=O)Nc1ccc(-c2nc3c(c(N4CCOC[C@H]4C)n2)CCN(C2COC2)C3)cc1	24.6%	87.1%	49%	71.6%	5.52%	19.9%	inactive	inactive	1.05 µM (active)	0.935 µM (active)	1.05 µM (active)	0.935 µM (active)
